According to PubChem BioAssay AID588405 (Sanford-Burnham Center for Chemical Genomics, 2011):
“And” between values parts separate entries of the source, which are not always exact repeats. Equal values may be shown once. The whole screen tested about 360,000 compounds, of which about 6,200 (1.7%) were called active.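 How the source made its calls: active means inhibition of at least 50% at 20 µM; inactive means the rest.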 Only a selection was taken, and actives are over-represented in it overall.

assay: Peg3 promoter-driven luciferase inhibitors, primary screen, cell-based, HeLa, luciferase luminescence (AID 588405); details: HeLa PEG-Prom luciferase reporter, overnight, at 20 µM, hits give high values

SMILES | inhibition
CCN1C(=O)NC(=O)C2(CCCC2)C1=O | -7.97% (inactive)
CC(=O)OC1C2(CC3N4C(=O)C5(CO)SSC4(CC31O)C(=O)N5C)OC(C)C(C)(C)C2=O (stereo not given) | 99.3% (active)
CCN1c2nc3c(C)cccn3c(=O)c2CC2(C(=O)N(C)C(=O)N(C)C2=O)C1C (stereo not given) | 4.11% (inactive)
CC1=C2C(=O)C3C(CC=C4CC(OC5OC(O)C(O)C(O)C5CO)CCC43C)C2CCC12OC1CC(C)CNC1C2C (stereo not given) | -7.24% (inactive)
CC1(C)Cc2c(C#N)c(N3CCNCC3)nc(-c3ccco3)c2CS1 | 78.3% (active)
CCN1CCN(c2ccc([N+](=O)[O-])cc2C#N)CC1 | 13.3% (inactive)
O=P(OC1=CCCCC1)(c1ccccc1)c1ccccc1 | 8.64% (inactive)
CCN(CC)C(=O)c1ccc(NC(=O)c2cc(-n3cnnc3)ccc2Cl)cc1 | 5.1% (inactive)
CN(C)CC1Oc2ccccc2OC1(O)c1ccccc1 (stereo not given) | 103% (active)
O=C1C2(Cl)C3(Cl)C4(Cl)C(Cl)(Cl)C5(Cl)C3(Cl)C1(Cl)C5(Cl)C24Cl (stereo not given) | 86.1% (active)
OC1/C(=C/c2ccc(C(F)(F)F)cc2)N2CCC1CC2 (stereo not given) | -51.4% (inactive)
COc1ccccc1N=C1SCCCN1C | 4.44% (inactive)
Cc1cc(OCc2cc(C(=O)O)oc2C)c2c3c(c(=O)oc2c1)CCCC3 | 0.36% (inactive)
CC(=CCOc1ccc2ccc(=O)oc2c1)C1=CC(=O)C(C)(C)O1 | 62.4% (active)
CNCC(O)c1cc(F)c(OCc2ccccc2)c(OCc2ccccc2)c1F (stereo not given) | 100% (active)
c1ccc(N2Cc3ccccc3-n3nncc3C2)nc1 | -7.56% (inactive)
CC(=O)c1ccc(OC(NC(=O)Cc2ccccc2)C(Cl)(Cl)Cl)cc1 (stereo not given) | -5.19% (inactive)
O=C(NC(=S)N1C[C@H]2C[C@H](C1)c1cccc(=O)n1C2)c1ccc(F)cc1 | 10.8% (inactive)
COc1ccccc1NC(=O)N1C[C@@H]2C[C@@H](C1)c1cccc(=O)n1C2 | -1.31% (inactive)
CC(=O)Nc1ccccc1C(=O)OCC(=O)c1cccc2ccccc12 | -26.1% (inactive)
CCC(C)(O)C(=O)OC1C(=O)OC2CC3C(C)=CC(=O)C(O)C3(C)C3C4(O)OCC23C1C(C)C4O (stereo not given) | 100% (active)
Cc1cc2ccccn2c1C(C[N+](=O)[O-])c1c(F)cccc1Cl (stereo not given) | 38.7% (inactive)
CCOC(=O)c1c(C)c(C(=O)N2CCC3(CC2)OCCO3)c(C)n1CC | 13.1% (inactive)
CC(Cc1ccccc1)NCCC(c1ccccc1)c1ccccc1 (stereo not given) | 69.5% (active)
CC(C)N(CC#CCC1(O)c2ccccc2-c2ccccc21)C(C)C | -15.7% (inactive)
c1cc2c(cc1C1OCC3C(c4ccc5c(c4)OCO5)OCC13)OCO2 (stereo not given) | -66.8% (inactive)
O=c1[nH]c2ccccc2n1C1CCN(C(c2ccnc3ccccc23)c2nnnn2Cc2ccccc2)CC1 (stereo not given) | 60.1% (active)

SMILES | inhibition
O=C(OCCN1CCOCC1)C1(c2ccccc2)CCCC1 | 6.31% (inactive)
Cc1cc(-c2ccc(N)c(C)c2)ccc1N | -45.4% (inactive)
COc1cccc(C(c2nnnn2-c2ccc3c(c2)OCCO3)N2CCC3(CC2)C(=O)NCN3c2ccccc2)c1OC (stereo not given) | 45.9% (inactive)
CCCCCCCCCCCCn1ccc(=N)cc1 | 72.5% (active)
COc1ccc(NC(=O)N2Cc3ccccc3-n3nncc3C2)cc1 | 7.2% (inactive)
Nc1ccc([N+](=O)[O-])cc1 | -3.82% (inactive)
CCN1CCN(Cc2cc(OC)c3c(c2)OCO3)CC1 | 14.7% (inactive)
N#CC1=C(N)Oc2c(c(=O)oc3ccccc23)C1c1ccccc1OC(=O)c1cccs1 (stereo not given) | 19.6% (inactive)
O=C1NCN(c2ccccc2)C12CCN(C(c1cccs1)c1nnnn1C1CCCCC1)CC2 (stereo not given) | 22% (inactive)
O=C1NC(=O)N(c2ccc(F)cc2)C(=O)/C1=C/c1ccc2c(c1)CCCN2Cc1ccccc1 | 12.7% (inactive)
C[C@]12CC[C@H](O)C[C@H]1CC[C@@H]1C2CC[C@]2(C)[C@@H](C3=CC(=O)OC3)[C@@H](O)C[C@]12O (stereo not given in full) | 112% (active)
O=C1NC(=O)N(CCc2ccc(F)cc2)C(=O)/C1=C/C=C/c1ccccc1 | 90.6% (active)
O=C(CSC1c2ccccc2-c2ccccc21)N/N=C/c1ccccc1 | 28.7% (inactive)
COP(=O)(OC)C(NC(=O)c1ccc(C)cc1)C(Cl)(Cl)Cl (stereo not given) | -13.6% (inactive)
CN1CCC(N(C)Cc2cccnc2)CC1 | -0.72% (inactive)
COc1cc(-n2c(=S)[nH]c3ccc(C)cc3c2=O)c(Cl)cc1Cl | 30.3% (inactive)
COC(=O)C1=C(c2ccc(F)cc2OCc2ccccc2)C[C@@H]2CC[C@H]1N2C(=O)NCc1ccc(C(C)(C)C)cc1 | 14.9% (inactive)
CC(CC(C#N)(c1ccccc1)c1ccccc1)N1CCCCC1 (stereo not given) | -0.65% (inactive)
COC(=O)[C@@H]1C(OC(=O)c2ccccc2)CC2CCC1N2C (stereo not given in full) | -10.5% (inactive)
O=[N+]([O-])c1ccc(C2C3C(c4ccccc4)=NC4(CCCCC4)N32)cc1 (stereo not given) | 23.4% (inactive)
CCOc1ccc(-c2cc(C)[n+](CCN(CC)CC)c(-c3ccc(OCC)cc3)c2)cc1 | 53.3% (active)
COC1C(O)C(C)OC(OC2CCC3(C=O)C(CCC4C3CCC3(C)C(C5=CC(=O)OC5)CCC43O)C2)C1O (stereo not given) | 105% (active)
CN1CCN(Cc2ccccc2C(F)(F)F)CC1 | -6.7% (inactive)
CC1C2Cn3c(nc4ccccc43)C1N(C)O2 (stereo not given) | -2.57% (inactive)
CC(C)CN1Cc2cc(N3CCCCC3)ccc2-n2nncc2C1 | -1.02% (inactive)
COC(=O)C1=C(c2ccc(Cl)c(C(F)(F)F)c2)C[C@@H]2CC[C@H]1N2C(=O)NC1CC1 | -0.39% (inactive)
CCc1cccc2c(C#N)cn(CC(=O)N3CCOCC3)c12 | 16.4% (inactive)

SMILES | inhibition
O=C(C1CC(=O)N(C2CCCC2)C1)N1CCC2(CC1)OCCO2 (stereo not given) | -6.37% (inactive)
CCCCCn1c(=O)c(C(=O)NCc2ccccn2)c(O)c2ccccc21 | 15.5% (inactive)
C=CCn1c(O)c(/C=N/N2CCOCC2)c(=O)[nH]c1=S | -0.23% (inactive)
CC1=C(C(=O)Nc2ccccc2)S(=O)(=O)CCO1 | 9.24% (inactive)
CC12CCC(O)CC1CCC1C2CCC2(C)C(C(=O)CC(O)C(F)(F)F)CCC12 (stereo not given) | -18.9% (inactive)
C[C@]12CCC3C(CC[C@H]4[C@H](O)[C@H](O)CC[C@]34C)C1CC[C@@H]2O (stereo not given in full) | 0.2% (inactive)
CCCOC(=O)C1C2c3ccccc3C(c3ccccc32)C1C(=O)O (stereo not given) | 12.7% (inactive)
CN(C)C(=O)Oc1cc(OC(=O)N(C)C)cc(C(O)CNC(C)(C)C)c1 (stereo not given) | 4.25% (inactive) and -0.27% (inactive)
COc1cc(OC)cc(C2(C#N)CCN(C)CC2)c1 | 16.1% (inactive)
CC1([N+](=O)[O-])COP(=O)(Nc2ccc(F)cc2)OC1 (stereo not given) | 3.6% (inactive)
COc1ccc(C(=O)CC2C(=O)N(C)C(=O)N(C)C2=O)cc1 | 13.1% (inactive)
CN(C)c1nc(N(C)C)nc(N(C#N)CCCl)n1 | -5.34% (inactive)
CC1C(=O)OC2CCN3CC=C(COC(=O)C(C)(O)C1(C)O)C23 (stereo not given) | -0.84% (inactive)
CSCCC(c1nnnn1C(C)(C)C)N1CCC(n2c(=O)[nH]c3ccccc32)CC1 (stereo not given) | 17.6% (inactive)
CCOc1ccc(CN(CCCl)CCCl)cc1C(=O)OC | 21.9% (inactive)
Cc1ccc(Cn2nnnc2CN2CCC(n3nnc4ccccc43)CC2)cc1 | 16.7% (inactive)
C[C@H]1CN([C@@H](C)CO)C(=O)CCCn2nncc2CO[C@H]1CN(C)C(=O)Oc1cccc2ccccc12 | 9.28% (inactive)
COc1ccc(-n2nnnc2C(c2cccc3ccccc23)N2CCC(n3c(=O)[nH]c4ccccc43)CC2)cc1 (stereo not given) | 50.2% (active)
COc1ccc(N=Cc2c(O)n(C)c(=O)[nH]c2=O)cc1 | -20.6% (inactive)
O=c1[nH]c2ccccc2n1C1CCN(C(c2ccccc2)c2nnnn2Cc2ccccc2)CC1 (stereo not given) | 71% (active)
O=C(O)CCn1cc(C=C2C(=O)NC(=S)NC2=O)c(-c2cccc(Br)c2)n1 | -1.73% (inactive)
Fc1ccc(C2N3CCCN23)cc1 (stereo not given) | 2.08% (inactive)
CC1CC=CCC12C(=O)NC(=S)NC2=O (stereo not given) | 4.94% (inactive)
CC(C)n1c(=O)c(C=Nc2ccc(Br)cc2)c(O)n(Cc2ccco2)c1=O | 8.27% (inactive)
Cc1ccc(C)c(NC2=NCCCS2)c1 | 4.99% (inactive)
COC(=O)C1=C(c2ccc3ccccc3c2)C[C@@H]2CC[C@H]1N2C(=O)NCCO | -5.4% (inactive)
